# PrPC surface inh: inhibitors of human cell surface prion protein PrPC; P04156; TR-FRET read-out; inhibition, % at 13.8 µM; actives 0.43% (n = 370,000); in the data active = inhibition above about 24%; note: 0% = median of the test wells and 100% = reference compound wells
# PrP UTR inh: suppresses PrP 5' UTR mRNA reporter expression; cell-based PrP 5' UTR mRNA reporter, plate reader; inhibition, % (concentration not given with the values); actives 0.35% (n = 340,000); in the data active = inhibition above about 52%; note: 0 = median of the neutral control wells
# BJeLR viability: BJeLR cell viability loss. BJeLR (HRASV12) viability, CellTiter-Glo ATP luminescence, 48 h. inhibition, % (concentration not given with the values). actives 0.17% (n = 300,000). AID 1554; in the data active = inhibition above about 50%
# MazF activator: MazEF (E. coli) toxin RNase activation | actives 0.32% (n = 350,000) | FAM/BHQ RNA-DNA oligo cleavage fluorescence, 5 h | AID 504720 | activation, % at 20 µM; in the data active = activation above about 50%
# Target sequence (P0AE70 whole entry, looked up): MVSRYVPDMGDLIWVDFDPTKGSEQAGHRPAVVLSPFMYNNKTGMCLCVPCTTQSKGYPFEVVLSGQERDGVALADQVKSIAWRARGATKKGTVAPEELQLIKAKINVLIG
# Numbers without * were called inactive; x = no result given; + = active, no number. An excerpt weighted towards active compounds, which were near 1.1% of everything screened.
SMILES,PrPC surface inh,PrP UTR inh,BJeLR viability,MazF activator
CCN(CC)Cc1c(O)ccc2c(C)c(CC(=O)OC)c(=O)oc12,2,-15,-3,5
Cn1cc(C=C2C(=O)NC(=O)NC2=O)c2ccccc21,-4,-3,12,+
COc1ccc(CN(C)CC(=O)Nc2ccccc2C(F)(F)F)c(OC)c1,1,-36,-1,0
O=c1oc2ccccc2cc1-c1ccc(O)cc1,-10,-77,-7,-11
Cc1ccc(N2C(=O)SC(Cc3ccccc3)C2=O)cc1 (stereo not drawn),2,-8,22,6
CN1C(=O)/C(=C/c2ccc(OCc3cccc(F)c3)cc2)NC1=S,3,-10,-6,3
Cc1ccc(/C=C2\SC(=S)N(CC3CCCO3)C2=O)o1 (stereo not drawn),2,-37,86*,1
CCCCNC(=O)C1CCC(CNc2nc(=S)[nH]c3ccccc23)CC1 (stereo not drawn),-1,-7,-8,9
CCCCCN=Cc1c(C)[nH]n(-c2nc3ccccc3s2)c1=O,6,27,53*,0
O=C(Nc1ccccc1[N+](=O)[O-])NC1CCCCN(Cc2cccc(Cl)c2)C1=O (stereo not drawn),4,x,x,x
Cc1ccc(-c2cc(-c3ccc(C)cc3)[n+](-c3ccccc3)c(-c3ccc(C)cc3)c2)cc1,x,46,68*,26
CC1CCCN(c2cccc3c2S(=O)(=O)N(Cc2cccc(Cl)c2)[C@@H](C)[C@H](c2ccccc2)O3)C1 (stereo partly drawn),-2,x,x,x
O=C(CSc1ncnc2ccccc12)Nc1ccc(N2CCOCC2)cc1,x,x,-1,x
COc1ccc(C2C(C#N)=C(N)N(c3cccnc3)C3=C2C(=O)CCC3)cc1Cn1cc([N+](=O)[O-])cn1 (stereo not drawn),-1,10,-2,64*
COc1cccc(OC)c1C(=O)NC(=S)Nc1cccc(NC(=O)c2ccco2)c1,-1,-14,-10,75*
COc1cc2c3nnc(-c4ccc(F)cc4)c-3cn(Cc3cccc(C)c3)c2cc1OC,7,-14,12,250*
CCN1C(=O)NC(=O)/C(=C\c2cn(CC(=O)N3CCCCC3)c3ccccc23)C1=O,-4,11,3,117*
Cn1cccc1/C=C1\CCC/C(=C\c2cccn2C)C1=O,-5,-59,-10,863*
COc1ccc(C2C(C#N)=C(N)N(c3ccccc3)C3=C2C(=O)CCC3)cc1Cn1cc([N+](=O)[O-])cn1 (stereo not drawn),-11,-15,-4,-5
CCN1CCN(C(=S)c2ccc(OCC(=O)Nc3ccc(OC)cc3)cc2)CC1,9,-6,5,58*
CCN(CC)c1ccc(C=Nc2ccc(N(C)C)cc2)c(O)c1,-23,-25,-1,532*
COc1cccc2oc3cc(C#CC4(O)CCCCC4)ccc3c(=O)c12,-3,-23,2,21
O=C1CSc2ccc(C(=O)Nc3cccc(S(=O)(=O)Nc4ccc(Br)cc4)c3)cc2N1,36*,1,26,-2
CCN1C/C(=C/c2ccc(N3CCOCC3)cc2)C(=O)/C(=C/c2ccc(N3CCOCC3)cc2)C1,2,-15,33,-178
Nn1cnnc1SCC(=O)Nc1ccc(C2CCCCC2)cc1,-2,-24,-6,3
SMILES,PrPC surface inh,PrP UTR inh,BJeLR viability,MazF activator
NC(=O)c1ccc(NCCc2ccccc2)c([N+](=O)[O-])c1,-36,-10,2,1
COC(=O)C1=C(C)N(Cc2ccccc2C(F)(F)F)C(=NCc2ccc(OC)cc2)NC1CCc1ccccc1 (stereo not drawn),-1,x,x,x
COc1cc2c(C#N)c(N3CCCCC3)nc(N)c2c(N)n1,-2,7,-9,56*
O=C(CN1C(=O)CCSc2ccccc21)Nc1cccc(Cl)c1F,-5,x,x,x
N#Cc1cc2ccccc2nc1SCC(=O)Nc1ccccc1N1CCOCC1,0,-35,-24,51*
NCc1ccc(OCCCN2CCC(C(O)(C3=CCCC3)c3ccccc3)CC2)cc1 (stereo not drawn),-8,x,x,x
N#Cc1c(C(F)(F)F)cc(-c2cccs2)nc1SCc1cccnc1,-4,-24,4,6
C[C@@H]1C=CC(=O)O[C@@H]1c1ccc(C(F)(F)F)cc1,x,x,92*,x
C=C1C(=O)[C@@]23[C@H](O)C[C@@H]4C(C)(C)CC[C@H](O)[C@]4(C)[C@@H]2C[C@H](O)[C@@H]1[C@H]3O,25*,-17,-7,6
Cn1cccc1/C=C1\SC(=O)N(c2ccc(O)cc2)C1=O,-12,-25,-5,262*
Oc1c(CN2CCN(c3ccccc3)CC2)cc(Br)c2cccnc12,0,31,77*,-2
CC(=O)N=c1sc2ccccc2n1C,2,-2,3,-13
COC(=O)[C@]12C[C@H](CC(=O)N3CCN(C(=O)C4CC4)CC3)C(=O)N(Cc3ccccc3)C1=C[C@H](C(C)(C)C)O[C@@H]2C,-6,x,x,x
Cc1ccc(N/C(N)=N/c2nc(C)cc(N3CCCCC3)n2)c(C)c1,45*,-8,12,10
CCN(CC)c1ccc(N=Cc2ccc(N(CC)CC)cc2O)cc1,-2,-6,1,162*
O=c1c(C(c2ccc(F)cc2)c2c(O)nc3n(c2=O)CCS3)c(O)nc2n1CCS2,9,-50,4,289*
Cc1cc(Cl)n2c(nc3cc(F)c(F)cc32)c1C#N,-8,2,128*,1
O=C1NC(Cc2cnc[nH]2)C(=O)N2CCCC12 (stereo not drawn),-5,x,x,x
COc1ccc(CNC(=O)Cc2ccc(NC(=O)C3=C(C)OCCS3)cc2)cc1,11,-85,0,5
CC(C)[C@H](NC(=O)C1CC1)C(=O)N1CCC[C@H]1C(=O)NCCc1ccccc1Cl,-5,x,x,x
CCN(CC)c1nc2ccccc2nc1C(C#N)C(=O)NCCc1ccccc1 (stereo not drawn),2,-28,-5,+
C=C1C(=O)[C@@]23[C@H](O)C[C@@H]4C(C)(C)CC[C@H](O)[C@@]4(C)[C@@H]2CC[C@@H]1[C@H]3O,71*,1,14,-2
CSc1ccc(Cl)c(C(=O)Nc2ccc(Cl)cn2)c1,10,-12,10,5
COc1cccc(N2CCN(C(=O)c3ccc(CS(=O)c4ccc(C)cc4)o3)CC2)c1 (stereo not drawn),15,15,52*,5
N/C(=N\OC(=O)c1ccc(Cl)cc1[N+](=O)[O-])c1ccccn1,0,-14,-4,-7
SMILES,PrPC surface inh,PrP UTR inh,BJeLR viability,MazF activator
C[C@@H]1C=CCCO[C@]12C(=O)N(Cc1ccc(F)cc1)c1cccc(Br)c12,5,x,x,x
CC(=O)c1ccc(N/C=C\C(=O)c2ccc(C)cc2)cc1,2,-68,4,-7
COC(=O)[C@]12C[C@H](CC(=O)NCc3ccccc3)C(=O)N(Cc3ccccc3)C1=C[C@H](C(C)C)O[C@@H]2C1CC1,4,x,x,x
CCC(C)c1ccc(N2C(=O)NC(=O)/C(=C/c3cccn3CCOc3ccc(C)cc3)C2=O)cc1 (stereo not drawn),1,-3,3,124*
CCNC(=S)NCCN1CCCCC1,-3,-8,-5,123*
CCCN1C/C(=C/c2ccc3c(c2)OCO3)C(=O)/C(=C/c2ccc3c(c2)OCO3)C1,-3,-19,53*,-6

# Screening results from PubChem.
